Activity calls are given as the source filed them.
Key:
[1] = test system: Lefty1; assay: Lefty1 binders on small-molecule microarrays, primary screen, biochemical, small-molecule microarray, 635/667 nm fluorescence (AID 1139); details: small-molecule microarray binding, fluorescence 635/667; higher = more signal
[2] = test system: wheat germ agglutinin (Triticum aestivum), Alexa647-labelled; assay: wheat germ agglutinin binders on compound microarrays, profiling panel, artefact control for SMM control-protein annotation, biochemical, small-molecule microarray, 635/667 nm fluorescence (AID 1140); details: WGA-A647 binding, 635 nm fluorescence, higher = more signal;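 note: score merges 667 nm feature emission with signal to noise over triplicate slides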
[3] = molecular target: Luciferin 4-monooxygenase (Photinus pyralis) (UniProt P08659); assay: firefly luciferase enzyme inhibitors, primary screen, biochemical, luminescence, purified enzyme, 2006 set (AID 1141); details: SteadyGlo luminescence, 30 min, higher = more signal, called active from +8 up or from −8 down;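 note: cell-free assay with purified firefly luciferase at 100 ng per well in PBS; test concentration not given here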
[4] = test system: Wnt5a (protein binding on small-molecule microarray); assay: Wnt5a binders on small-molecule microarray, primary screen, biophysical, 635/667 nm fluorescence (AID 1142); details: 635 nm fluorescence, higher = more signal;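 note: fluorescence read at 667 nm with signal to noise per printed feature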
[5] = cell viability in Huh7 cells, primary screen, cytotoxicity control for HCV replication inhibitor project, CellTiter-Glo luminescence, basal, 48 h (AID 1143); details: Huh7 HCV replicon, higher = more signal, called active from +8 up or from −8 down;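 note: Huh7 hepatoma cells carrying a hepatitis C replication reporter with no stimulus; test concentration not given here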
[6] = CREB reporter modulators without forskolin, primary screen, cell-based, PC12, CRE-LacZ reporter, unstimulated (AID 1145); details: no forskolin, luminescence, 4.5 h, higher = more signal, called active from +8 up or from −8 down
[7] = CREB reporter modulators under forskolin, primary screen, cell-based, PC12, CRE-LacZ reporter, forskolin-stimulated (AID 1146); details: luminescence, 4.5 h, higher = more signal, called active from +8 up or from −8 down;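 note: PC12 cells with 6xCRE LacZ reporter stimulated by forskolin 10 µM; beta-galactosidase reporter signal reflecting CREB driven transcription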
[8] = molecular target: Streptavidin (Streptomyces avidinii) (UniProt P22629); assay: streptavidin binders on small-molecule microarray, primary screen, artefact control for SMM compound annotation, biophysical, 635/667 nm fluorescence (AID 1147); details: streptavidin binding, higher = more signal;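 note: signal reflects streptavidin binding to arrayed compounds as a control protein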
[9] = small-molecule binders of probe aInhba, primary screen, biochemical, small-molecule microarray, 635/667 nm fluorescence (AID 1148); details: higher = more signal;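 note: score merges 667nm spot fluorescence with signal-to-noise for antibody binding to printed compounds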
[10] = molecular target: Torsin-1A (Homo sapiens) (UniProt O14656); assay: torsin A binders from cell lysate, primary screen, small-molecule microarray, wild-type, 635/667 nm (AID 1149); details: COS7 hTOR1A-WT lysate, 635 nm fluorescence, higher = more signal
[11] = molecular target: Torsin-1A (Homo sapiens) (UniProt O14656); assay: small-molecule binders of mutant TOR1A in lysate, primary screen, cell lysate, small-molecule microarray, COS7 lysate, 635/667 nm fluorescence (AID 1150); details: COS7 hTOR1A mutant lysate, 635 nm fluorescence, higher = more signal;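 note: score pools 667 nm emission and signal to noise measuring lysate protein binding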
[12] = test system: Sonic hedgehog protein (Shh); assay: small-molecule binders of Shh protein, primary screen, biochemical, small-molecule microarray, 635/667 nm fluorescence (AID 1151); details: small-molecule microarray binding, 635 nm fluorescence; higher = more signal;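 note: Shh protein binding to compounds spotted on small-molecule microarray slides; score combines spot fluorescence intensity with signal-to-noise across triplicate slides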
[13] = E. coli DRC41 culture turbidity changes, primary screen, E. coli filamentation inducer project, strain DRC41, OD650, 48 h (AID 1152);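 note: E. coli MC1000 strain DRC41 lacking acrAB efflux pump and sulA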; details: E. coli DRC41 (acrAB sulA), higher = more signal, called active from +8 up or from −8 down
[14] = small-molecule binders of probe aLefty1, primary screen, biochemical, small-molecule microarray, 635/667 nm fluorescence (AID 1153); details: higher = more signal;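 note: score merges spot fluorescence with signal-to-noise ratio from the scanned slide images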
[15] = PSAC antagonists in infected red cells, primary screen, cell-based, P. falciparum Indochina, OD700, 1 h (AID 1154); details: P. falciparum Indochina infected RBC osmotic lysis, higher = more signal, called active from +8 up or from −8 down
[16] = PSAC antagonists in infected red cells, primary screen, cell-based, P. falciparum Indochina, OD700, 2 h (AID 1155);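 note: lysis reports solute entry through the parasite surface anion channel PSAC; channel blockers reduce lysis of infected cells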; details: P. falciparum Indochina infected erythrocytes, osmotic lysis OD700; higher = more signal, called active from +8 up or from −8 down
[17] = osmotic lysis modulators in infected erythrocytes, primary screen, PSAC antagonist project, cell-based, P. falciparum Indochina, OD700, 3 h (AID 1156); details: higher = more signal, called active from +8 up or from −8 down
[18] = PSAC antagonists in infected red cells, primary screen, cell-based, P. falciparum Indochina, OD700, 18 h (AID 1157); details: P. falciparum Indochina infected erythrocytes, osmotic lysis OD700, 18 h; higher = more signal, called active from +8 up or from −8 down
[19] = modulators of S6 phosphorylation in cells, primary screen, cell-based, A549, cytoblot, luminescence, serum-stimulated (AID 1158); details: A549 phospho-S6 cytoblot, 5 h, higher = more signal;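 note: serum-stimulated A549 lung adenocarcinoma cells; signal is phosphorylated S6 detected by cytoblot immunostaining with HRP secondary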
[20] = molecular target: NADPH oxidase 2 (Homo sapiens) (UniProt P04839); assay: NOX2-dependent H2O2 signal modulators, primary screen, NOX inhibitor project, cell-based, HEK293-NOX2, PMA-stimulated, Amplex Red fluorescence (AID 1159); details: 45 min, higher = more signal, called active from +8 up or from −8 down; note: test concentration not given here
Sequence of NADPH oxidase 2 (Homo sapiens) (P04839 whole entry, looked up): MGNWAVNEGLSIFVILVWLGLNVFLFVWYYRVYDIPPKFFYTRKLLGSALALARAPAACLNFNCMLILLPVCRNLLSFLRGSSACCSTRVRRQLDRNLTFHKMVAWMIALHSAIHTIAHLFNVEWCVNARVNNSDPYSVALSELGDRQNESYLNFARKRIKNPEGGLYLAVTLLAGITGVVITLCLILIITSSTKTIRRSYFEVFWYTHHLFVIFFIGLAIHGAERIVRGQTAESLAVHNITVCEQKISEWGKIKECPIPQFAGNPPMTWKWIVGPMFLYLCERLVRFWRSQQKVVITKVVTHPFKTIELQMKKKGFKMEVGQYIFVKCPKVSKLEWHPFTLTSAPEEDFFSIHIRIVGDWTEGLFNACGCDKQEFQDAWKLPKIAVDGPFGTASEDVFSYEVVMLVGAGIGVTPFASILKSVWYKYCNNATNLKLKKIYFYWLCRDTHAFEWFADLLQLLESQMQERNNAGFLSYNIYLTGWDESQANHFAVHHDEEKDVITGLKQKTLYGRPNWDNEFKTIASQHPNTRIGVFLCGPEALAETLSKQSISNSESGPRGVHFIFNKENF

Sequence of Luciferin 4-monooxygenase (Photinus pyralis) (P08659 whole entry, looked up): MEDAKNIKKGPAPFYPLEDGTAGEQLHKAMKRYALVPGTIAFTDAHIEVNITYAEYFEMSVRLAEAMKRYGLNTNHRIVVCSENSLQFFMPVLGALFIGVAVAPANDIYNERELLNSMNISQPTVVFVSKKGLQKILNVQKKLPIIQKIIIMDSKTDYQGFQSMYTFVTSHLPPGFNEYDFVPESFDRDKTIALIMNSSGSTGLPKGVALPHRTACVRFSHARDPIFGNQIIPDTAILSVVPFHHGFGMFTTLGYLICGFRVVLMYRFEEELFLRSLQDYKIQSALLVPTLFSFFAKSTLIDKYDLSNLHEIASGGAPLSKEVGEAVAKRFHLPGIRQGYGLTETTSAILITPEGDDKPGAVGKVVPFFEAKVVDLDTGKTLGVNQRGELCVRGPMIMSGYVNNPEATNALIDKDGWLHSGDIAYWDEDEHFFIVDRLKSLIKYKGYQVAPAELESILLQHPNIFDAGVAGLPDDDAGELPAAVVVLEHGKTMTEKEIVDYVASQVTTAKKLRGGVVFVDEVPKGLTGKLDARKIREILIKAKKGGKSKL
Sequence of Streptavidin (Streptomyces avidinii) (P22629 whole entry, looked up): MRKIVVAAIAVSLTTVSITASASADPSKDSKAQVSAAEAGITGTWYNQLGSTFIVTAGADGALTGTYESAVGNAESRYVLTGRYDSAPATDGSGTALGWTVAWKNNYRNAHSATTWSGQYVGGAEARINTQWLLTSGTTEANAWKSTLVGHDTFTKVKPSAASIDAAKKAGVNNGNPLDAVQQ
Sequence of Torsin-1A (Homo sapiens) (O14656 whole entry, looked up): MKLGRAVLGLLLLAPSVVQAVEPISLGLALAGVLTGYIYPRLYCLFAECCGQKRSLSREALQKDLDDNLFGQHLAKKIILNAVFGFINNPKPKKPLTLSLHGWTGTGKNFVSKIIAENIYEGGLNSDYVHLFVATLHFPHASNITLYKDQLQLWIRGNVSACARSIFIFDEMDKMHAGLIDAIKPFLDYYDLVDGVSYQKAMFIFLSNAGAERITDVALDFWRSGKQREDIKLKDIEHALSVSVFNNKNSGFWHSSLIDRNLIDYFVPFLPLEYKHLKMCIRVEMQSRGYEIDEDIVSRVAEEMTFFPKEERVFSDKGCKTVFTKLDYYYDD

Structure (SMILES)	composite z-score [1]	composite z-score [2]	z-score [3]	composite z-score [4]	z-score [5]	z-score [6]	z-score [7]	composite z-score [8]	composite z-score [9]	composite z-score [10]	composite z-score [11]	composite z-score [12]	z-score [13]	composite z-score [14]	z-score [15]	z-score [16]	z-score [17]	z-score [18]	z-score [19]	z-score [20]
CN1C=C(C(=O)OCCS(C)(=O)=O)C(C(=O)OCCS(C)(=O)=O)=CC(CCCO)=CC1c1cccs1 (stereo not given)	1.07	-0.485	-1.52 (inactive)	0.131	-0.894 (inactive)	5.95 (inactive)	-1.56 (inactive)	-0.0015	-0.299	0.408	0.0286	1.05	0.302 (inactive)	-0.0011	1.91 (inactive)	-1.53 (inactive)	-0.727 (inactive)	-1.71 (inactive)	-0.496	0.92 (inactive)
COc1ccc(CCNC(=O)[C@@]2(Sc3ccc(C)cc3)CC(=O)N(Cc3ccccc3)[C@@H]2c2ccc(CO)cc2I)cc1	-0.89	-0.0265	-0.707 (inactive)	-0.221	-1.9 (inactive)	1.13 (inactive)	1.72 (inactive)	-0.225	-0.24	0.272	0.192	-0.631	1.15 (inactive)	-0.321	12.6 (active)	1.57 (inactive)	0.0585 (inactive)	0.572 (inactive)	-0.262	1.82 (inactive)
C=C(COC)C(=O)CC[C@H](OC(=O)c1cccnc1)c1cccc(OCCO)c1	1.05	-0.363	-2.13 (inactive)	1	-0.365 (inactive)	6.86 (inactive)	0.309 (inactive)	-0.347	0.345	2.35	0.0556	2.06	1.05 (inactive)	0.75	10.4 (active)	1.47 (inactive)	0.934 (inactive)	0.577 (inactive)	-0.597	0.936 (inactive)
C=CC[C@]1(C(=O)N(C)C)N=C(c2ccc(OCCCO)cc2)O[C@H]1c1ccccc1CN=[N+]=[N-]	-0.168	0.757	-1.12 (inactive)	0.508	-1.79 (inactive)	2.8 (inactive)	-1.16 (inactive)	1.39	0.0388	0.581	1.1	0.0463	1.19 (inactive)	-0.237	11.8 (active)	1.47 (inactive)	2.63 (inactive)	0.817 (inactive)	0.434	1.23 (inactive)
CCCCCN1CC=CC23O[C@@H]4/C=C\CCC(C)OC(=O)C4[C@H]2C(=O)N(CCO)[C@@H]3C1=O (stereo not given in full)	-0.853	-0.564	-0.967 (inactive)	-0.376	-0.989 (inactive)	1.02 (inactive)	-1.06 (inactive)	-0.877	-0.233	0.615	0.816	-0.542	2.08 (inactive)	-0.147	2.04 (inactive)	0.402 (inactive)	0.944 (inactive)	0.0613 (inactive)	0.0564	1.88 (inactive)
C=CC[C@@]1(C(=O)NCc2ccccc2)N=C(c2ccc(OCCCO)cc2)O[C@@H]1c1ccccc1	-0.865	0.539	-1.05 (inactive)	0.102	-4.6 (inactive)	-0.16 (inactive)	-1.56 (inactive)	0.344	0.0582	0.161	0.551	-0.435	2.48 (inactive)	0.399	24.4 (active)	11.3 (active)	2.34 (inactive)	0.546 (inactive)	1.46	-0.189 (inactive)
CC(=O)OC(C/C=C\B1OC(C)(C)C(C)(C)O1)c1ccccc1 (stereo not given)	-0.0863	-0.405	-1.54 (inactive)	-0.115	-3.4 (inactive)	3.04 (inactive)	-2.27 (inactive)	-0.748	-0.284	-0.611	0.301	-0.236	-2.2 (inactive)	-0.147	0.344 (inactive)	-0.832 (inactive)	-0.628 (inactive)	-1.04 (inactive)	3.07	-0.889 (inactive)
COCCCNC(=O)[C@@]1(CCS(=O)(=O)c2ccccc2)N=C(c2ccc(OCCCO)cc2)O[C@H]1c1ccccc1CN=[N+]=[N-]	0.578	1.24	-0.888 (inactive)	0.671	-5.36 (inactive)	2.57 (inactive)	-1.7 (inactive)	1.41	0.358	-0.183	0.186	0.744	2.33 (inactive)	1.03	23.5 (active)	4.65 (inactive)	2.25 (inactive)	0.425 (inactive)	3.83	0.439 (inactive)
C=CCOC(=O)[C@H]1[C@@H]2C(=O)O[C@@H](c3ccccc3)[C@@H](c3ccccc3)N2[C@@H](c2ccc(OCCOC(=O)[C@H]3C[C@H]4C(=O)N5CCC[C@H]5C(=O)N4[C@H]3c3cccc(OCCO)c3)cc2)[C@]12C(=O)Nc1ccccc12	0.628	0.828	-1.23 (inactive)	0.135	-2.03 (inactive)	1.22 (inactive)	-0.378 (inactive)	-0.0186	-0.0849	0.292	1.54	1.18	1.18 (inactive)	-0.106	5.04 (inactive)	1.7 (inactive)	-0.158 (inactive)	0.741 (inactive)	-0.0338	2.26 (inactive)
COC(=O)c1c(CC[C@@H](CO)NC(=O)Nc2ccc(OC)cc2)oc(C(=O)Cc2ccccc2)c1C(=O)OC	1.08	0.371	-1.37 (inactive)	0.0603	0.566 (inactive)	9.58 (active)	-0.453 (inactive)	0.652	-0.0531	0.462	0.943	0.97	1.7 (inactive)	-0.147	3.06 (inactive)	1.01 (inactive)	0.681 (inactive)	0.458 (inactive)	-0.0632	1.31 (inactive)
COCCOC(=O)N1C(=O)[C@@]2(c3ccccc31)[C@H](C(=O)Nc1nc3ccccc3s1)[C@H]1C(=O)O[C@H](c3ccccc3)[C@H](c3ccccc3)N1[C@@H]2c1ccc(O)cc1	0.983	1.16	-2.88 (inactive)	0.418	-3.59 (inactive)	-0.199 (inactive)	-0.395 (inactive)	0.511	0.263	0.815	-0.06	2.07	2.37 (inactive)	0.577	10.9 (active)	5 (inactive)	1.67 (inactive)	2.06 (inactive)	1.92	-0.333 (inactive)
CC(C)C(CO)N1C(=O)[C@@H]2C3C(=O)OCCC/C=C\[C@H]3OC23C=CCN(C(C)C)C(=O)[C@@H]13 (stereo not given in full)	-0.278	-1.14	-0.774 (inactive)	-0.0608	0.303 (inactive)	0.333 (inactive)	-1.18 (inactive)	-0.643	0.0228	0.286	0.703	0.321	2.21 (inactive)	-0.142	-0.0173 (inactive)	-0.96 (inactive)	-0.677 (inactive)	-1.36 (inactive)	0.225	0.914 (inactive)
[N-]=[N+]=Nc1ccccc1[C@H]1OC(c2ccc(OCCCO)cc2)=N[C@@]1(Cc1ccccc1)C(N)=O	0.97	1.37	-12.6 (active)	0.792	-3.44 (inactive)	0.862 (inactive)	-1.89 (inactive)	1.92	0.329	0.596	0.622	0.281	1.99 (inactive)	0.752	31.6 (active)	28.4 (active)	1.64 (inactive)	7.66 (inactive)	1.8	-1.71 (inactive)
COCCOC(=O)N1C(=O)[C@@]2(c3cc(C#CC4(O)CCCCCC4)ccc31)[C@H](C(=O)NC[C@H](O)c1ccccc1)[C@H]1C(=O)O[C@H](c3ccccc3)[C@H](c3ccccc3)N1[C@@H]2c1ccccc1OCCO	1.4	0.791	-1.81 (inactive)	0.393	-5.32 (inactive)	-0.203 (inactive)	-0.464 (inactive)	0.637	0.0393	0.821	0.709	1.9	1.5 (inactive)	0.223	2.13 (inactive)	1.55 (inactive)	-0.535 (inactive)	0.922 (inactive)	0.632	1.82 (inactive)
COCCCNC(=O)[C@@]1(Cc2ccccc2)N=C(c2ccc(OCCCO)cc2)O[C@H]1c1ccccc1N=[N+]=[N-]	0.269	1.15	-4.34 (inactive)	0.834	-4.48 (inactive)	1.74 (inactive)	-1.74 (inactive)	0.356	0.49	0.544	0.449	0.475	1.78 (inactive)	0.826	29.6 (active)	27.1 (active)	3.66 (inactive)	1.92 (inactive)	0.98	-0.14 (inactive)
C=CCNC(=O)[C@@H]1[C@H]2C(=O)O[C@H](c3ccccc3)[C@H](c3ccccc3)N2[C@H](c2ccc(O)cc2)[C@@]12C(=O)Nc1ccccc12	0.52	0.567	-1.03 (inactive)	0.154	-2.84 (inactive)	-0.348 (inactive)	-1.3 (inactive)	-0.171	-0.218	-0.0795	-0.264	1.05	1.88 (inactive)	-0.22	3.11 (inactive)	0.87 (inactive)	0.253 (inactive)	0.983 (inactive)	0.686	-0.00775 (inactive)

— PubChem BioAssay
